Reference: PubChem BioAssay (NCATS)
Active and inactive are the calls of the source. Calls come from the whole dose curve; as a rule, active = well fitted inhibition curve with a large enough effect; inconclusive = small, poorly fitted or top-dose-only effect; inactive = flat fitted curve, though single readings scatter.

target: DNA dC->dU-editing enzyme APOBEC-3G (Homo sapiens) (UniProt Q9HC16); assay: qHTS for inhibitors of Vif-A3G interactions: Validation (AID 588379); conditions: Vif-A3G protein interaction assay; series mostly up to 46.1 µM
Sequence (Q9HC16 whole entry, looked up): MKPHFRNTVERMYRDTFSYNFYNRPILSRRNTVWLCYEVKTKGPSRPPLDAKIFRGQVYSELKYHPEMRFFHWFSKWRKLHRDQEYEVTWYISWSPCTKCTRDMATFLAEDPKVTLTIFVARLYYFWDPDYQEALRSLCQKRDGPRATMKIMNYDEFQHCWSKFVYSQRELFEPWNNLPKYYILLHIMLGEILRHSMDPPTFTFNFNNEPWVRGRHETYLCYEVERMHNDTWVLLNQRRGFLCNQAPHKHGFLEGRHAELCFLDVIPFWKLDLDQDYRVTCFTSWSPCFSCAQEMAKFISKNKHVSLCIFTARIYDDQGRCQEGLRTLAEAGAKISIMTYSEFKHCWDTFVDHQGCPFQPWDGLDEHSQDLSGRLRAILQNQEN
Text: The recent discovery and characterization of host restriction factors, which provide a potent defense to invading retroviruses, has provided new targets for antiviral drug development. APOBEC3G (A3G) and APOBEC3F (A3F) are potent cytidine deaminases that block HIV-1 replication; HIV-1 expresses the Vif protein, which counteracts A3G and A3F by binding to them and inducing their proteasomal degradation.
The Vif-A3G and Vif-A3F interactions provide two potential targets for development of small molecules which can interfere with the ability of Vif to degrade A3G or A3F. […] To identify inhibitors that can interfere with Vif mediated degradation of A3G and A3F, we have developed Hela cell lines that stably express A3G or A3F tagged with eYFP at the C-terminal end (A3G-eYFP or A3F-eYFP, respectively) and Vif. In the absence of an inhibitor, Vif induces degradation of A3G-eYFP and A3F-eYFP, and the cells are not fluorescent. In the presence of an inhibitor, it is expected that Vif will be unable to degrade A3G-eYFP and/or A3F-eYFP, resulting in an increase in yellow fluorescence. In this assays Vif A3G was screened against the Molecular Library Small Molecile Repository (MLSMR).
NIH Chemical Genomics Center [NCGC]
NIH Molecular Libraries Probe Centers Network [MLPCN]
Assay Submitter (PI): Vinay Pathak, National Cancer Institute
5 uL of 700 cells/well of A3G-YFP cells are dispensed into black, clear bottom plates. The plates are incubated overnight at 37 deg C. 23 nL of compounds are added by pintool. The plates are incubated overnight at 37 deg C and then read on the TTP Acumen (Ex 488/ Em 500-530).

Structure (SMILES) | outcome
Cc1[nH]ccc2c1[nH]c1cc(=O)ccc12 | inactive
N[C@H](C(=O)O)c1ccc(O)c(C(=O)O)c1 | inactive
C=CC(C)(O)CCC=C(C)C (stereo not given) | inactive
CN=C1N[C@H](c2ccccc2)N(c2ccccc2)S1 | inactive
O=c1cc(-c2ccc(O)c(O)c2)oc2cc(OC3OC(CO)C(O)C(O)C3O)cc(O)c12 (stereo not given) | inactive
O=C1C=CC2=C3c4cc(O)c(O)cc4CC3(O)COC2=C1O (stereo not given) | inactive
N#C/C(=C\c1ccc(O)c(O)c1)C(=O)NCCCCc1ccccc1 | inactive
CC(=O)Oc1c(C)c(C)c2c(c1C)CCC(C)(CCCC(C)CCCC(C)CCCC(C)C)O2 (stereo not given) | inactive
O=[N+]([O-])c1cccc2c[nH]nc12 | inactive
OC[C@H]1O[C@@H](n2cnc3c(NCc4ccco4)ncnc32)[C@H](O)[C@@H]1O | inactive
COc1cc(/C=C\c2ccc(OC)cc2OC)cc(OC)c1 | inactive
Clc1cccc2c1CN(C1=NCCN1)C2 | inactive
CC1(C)[C@@H](O)CC[C@]2(C)C3C(=O)C=C4C5C[C@@](C)(C(=O)O)CC[C@]5(C)CC[C@@]4(C)[C@]3(C)CC[C@@H]12 (stereo not given in full) | inactive
COc1cc2c(cc1OC)C(=O)Cc1ccc3c(c1CN(C)CC2)OCO3 | inactive
N[C@H](Cn1ccc(=O)c(O)c1)C(=O)O | inactive
CCCC[P+](CCCC)(CCCC)Cc1ccc(NC(=O)[C@@H](Cc2ccc3ccccc3c2)NC(=NC2CCCCC2)NC2CCCCC2)cc1 | inactive
CC1=CC(=O)CC(C)(C)C1(O)/C=C/C(C)=C\C(=O)O (stereo not given) | inactive
COc1c(O)cc2oc3cc(O)c(CC=C(C)C)c(O)c3c(=O)c2c1CC=C(C)C | inactive
Cn1cc(C(F)(F)F)nc1-c1ccc(OC[C@@H](O)CNCCOc2ccc(O)c(C(N)=O)c2)cc1 | inactive
COc1cc2ccc(=O)oc2cc1O | inactive

Structure (SMILES) | outcome
COc1ccc2c(c1)[C@@]1(C)CCC[C@](C)(CO)C1CC2 (stereo not given in full) | inactive
Cc1c(CC(C)(C)C(=O)O)n(Cc2ccc(Cl)cc2)c2ccc(F)cc12 | inactive
COC(=O)C1=C(C)NC(C)=C(C(=O)OCCSc2ccccc2)[C@@H]1C | inactive
CCCCCCCCCCCCCC(=O)O[C@H](CC(=O)O)C[N+](C)(C)C | inactive
N#C/C(=C\c1ccc(O)c(O)c1)C(=O)OCCc1cccs1 | inactive
Oc1cc2c(c(Cl)c1O)CCNC[C@H]2c1ccccc1 | inactive
COc1cc2c3cc1Oc1c(OC)c(OC)cc4c1[C@@H](Cc1ccc(O)c(c1)Oc1ccc(cc1)C[C@@H]3N(C)CC2)N(C)CC4 | inactive
CC1(C)Oc2ccc(C#N)cc2[C@H](N2CCCC2=O)[C@H]1O | inactive
COc1c(-c2ccc(O)c(O)c2)oc2cc(O)cc(O)c2c1=O | inactive
CC[C@@]12CCCN3CCc4c(n(c5ccccc45)[C@](O)(C(=O)OC)C1)[C@H]32 | inactive
CS(=O)(=O)c1ccc(Cn2c3c(c4cc(F)cc(F)c42)CCC[C@H]3CC(=O)O)cc1 | inactive
O=c1[nH]cnc2c1ncn2C1OC(CO)C(O)C1O (stereo not given) | inactive
CN1CCc2cccc3c2[C@@H]1Cc1ccc(O)c(O)c1-3 | inactive
C/C(=C\COc1cc(=O)[nH]c2ccccc12)CCC(O)C(C)(C)O (stereo not given) | inactive
O=C(/C=C/c1ccc(O)c(O)c1)OC(Cc1ccc(O)c(O)c1)C(=O)O (stereo not given) | inactive
Cc1cc(C)c(S(=O)(=O)Nc2ccccc2C(F)(F)F)c(C)c1 | inactive
C=C(C)[C@H]1CC=C(C)C(=O)C1 | inactive
CCCNC(=O)N1N=C(c2ccc(N)cc2)c2cc3c(cc2[C@H]1C)OCO3 | inactive
CCCCCCCNS(=O)(=O)c1cccc2c(Cl)cccc12 | inactive
N[C@@H](C(=O)O)c1ccc(O)c(C(=O)O)c1 | inactive
